From PubChem BioAssay (NCI)
Several values for one entry are separate records, joined by “and”; a condition that tells them apart may be missing. Equal values may be shown once. This is part of a sample that, as a whole, favours compounds with a hit. Of some 83,000 tested, about 20% had one in any assay.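 Cells were grown in 96-well plates and exposed to the test compound at a single concentration for 48 hours; results are reported as percent growth, with values below 10 considered active.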 A number with no mark means an inactive call. Activity calls are given as the source filed them.

Experiments:
Test in all cases: NCI-60 one-dose screen, 48 h (100 = growth as untreated, 0 = no growth, -100 = all killed)
Conditions in all cases: 10 µM unless noted
[1] = system: HCT-15 colon
[2] = system: HT29 colon
[3] = system: SNB-75 CNS
[4] = system: SNB-19 CNS
[5] = system: U251 CNS
[6] = system: PC-3 prostate
[7] = system: UACC-62 melanoma
[8] = system: LOX IMVI melanoma
[9] = system: SK-MEL-28 melanoma
[10] = system: SK-MEL-5 melanoma

SMILES | growth [1] | growth [2] | growth [3] | growth [4] | growth [5] | growth [6] | growth [7] | growth [8] | growth [9] | growth [10]
CC(=O)OC1CC2(O)C(CCC3(C)C(c4ccc(=O)oc4)CCC32O)C2(C)CCC(OC3OC(CO)C(O)C(O)C3O)C=C12 (stereo not drawn) | -85.2% (active) | -55% (active) | -61.4% (active) | -94% (active) | -92.1% (active) | -55.2% (active) | -65.6% (active) | -85.4% (active) | -31.7% (active) | –
Cc1cc[n+](CCc2ccccc2)cc1 | 109% and 106% | 98.4% and 92.6% | 96.3% and 84.1% | 102% and 106% | – | 101% | 102% and 116% | – | 103% and 101% | –
CC1(C)N=C(N)N=C(N)N1c1ccc(CCC(=O)Nc2ccc(S(=O)(=O)F)cc2)cc1 | 46.2% | 9.44% (active) | 51.8% | 55% | – | 20.2% | 26.2% | 15.8% | 52% | 34.8%
Cc1c2ccncc2c(C)c2c1[nH]c1ccccc12 | -40.3% (active) | 2% (active) | -89% (active) | -84.8% (active) | -82.2% (active) | – | 56.5% | -77.6% (active) | -96.7% (active) | -97.7% (active)
CCCCn1c(=O)c(C(=O)NCc2ccccc2Cl)c(O)c2ccccc21 | 48.6% | – | 98.4% | 82.6% | 68.2% | 34.1% | 88.5% | 55.4% | 103% | 72.7%
Nc1ccc2c(c1)Cc1cc(N)ccc1-2 | 85.3% | 98.8% | 74% | 103% | 94.9% | – | 96% | 105% | 92.6% | 95.8%
Cc1ccc(C(=O)O[C@H](C(=O)O)[C@H](OC(=O)c2ccc(C)cc2)C(=O)O)cc1 | 101% | 98% | 103% | – | 97.8% | – | 104% | 97% | 109% | 105%
CCCCCCCCCCCCCCCCCC1OCC(COC(=O)O[C@@H](C(=O)O[C@H]2C[C@@]3(O)[C@@H](OC(=O)c4ccccc4)[C@@H]4[C@]5(OC(C)=O)CO[C@@H]5C[C@H](O)[C@@]4(C)C(=O)[C@H](OC(C)=O)C(=C2C)C3(C)C)[C@@H](NC(=O)c2ccccc2)c2ccccc2)O1 (stereo partly drawn) | 99.4% | 5.3% (active) | 37.7% | 49.1% | 40.8% | – | – | 37.5% | 58.4% | 60.4%
Nc1cccnc1 | 111% | 103% | – | 109% | 103% | 97.9% | 109% | 104% | 117% | 112%
O=S1(=O)OCCO1 | 99% | 107% | 90.5% | – | 105% | 99.9% | 87.4% | 92.3% | 100% | 101%
COc1cc2c(c(OC)c1OC)-c1ccc(O)cc1[C@@H](NC(C)=O)CC2 | 4.26% (active) and 6.32% (active) | 5.06% (active) | 12.7% and 14.9% | 27.8% and 26.4% | 22.5% and 18.3% | – | 45.6% and 24.4% | 12.1% and 20.2% | 52.3% and 40% | –
CC(C)CCC1C(=O)NC(=O)NC1=O | 101% | – | 104% | 115% | 97.6% | 98% | 96.7% | 104% | 101% | 103%
CC1=C(C)C(=O)O[C@@H]([C@](C)(O)[C@]2(O)CC[C@@]3(O)[C@@H]4C[C@H]5O[C@]56CC=CC(=O)[C@]6(C)[C@H]4CC[C@]23C)C1 | -1.03% (active) | 1.74% (active) | -11.3% (active) | 30.8% | – | 11.2% | -5.31% (active) | -54.7% (active) | 1.96% (active) | -15.6% (active)
COC12CC3(C)C(C4=CC(=O)OC4)CCC3(O)C3CCC4=CC(=O)CCC4(CO1)C32 (stereo not drawn) | 101% | 103% | 90.6% | 107% | 103% | – | 99.6% | 102% | 122% | 106%
CC1=CC(=O)CCC12CCOC2=O (stereo not drawn) | 98.7% | 101% | 91.3% | – | 99.1% | 111% | 87% | 95.6% | 95.9% | 103%
C[C@]12CC[C@H]3[C@@H](CC=C4c5nc(-c6ccc(Br)cc6)sc5CC[C@@]43C)[C@@H]1CC[C@@H]2O | 89.1% | 109% | 78.4% | 84.4% | 63.4% | – | 84.4% | 90% | 90.1% | –
CCN1C(=O)NC(=O)C(C)(N2C(=O)c3c(F)c(F)c(F)c(F)c3C2=O)C1=O (stereo not drawn) | 5.26% (active) | 6.44% (active) | 64.6% | 49.3% | -25.4% (active) | – | 10.4% | -13.9% (active) | -45.5% (active) | 54.1%
O=C(Cc1ccccc1)NC(O)C(Cl)(Cl)Cl (stereo not drawn) | 118% | 99.3% | 86.1% | 95% | 99.9% | – | 97.9% | 101% | 110% | 105%
CN1CCC2(CC1)C(C#N)C(=O)NC(=O)C2C#N (stereo not drawn) | 98.4% | 118% | 76.4% | 99% | – | 101% | 101% | 100% | 95.1% | 102%
[N-]=[N+]=CC(=O)CCC(=O)C=[N+]=[N-] | 111% | 107% | 96.6% | 99.6% | 100% | – | 96.5% | 94.9% | 112% | 116%
Nc1nc(=S)nc(N)[nH]1 | 101% | 104% | – | 97.2% | 97% | – | 101% | – | 100% | 103%
C[Se]/C=C1/C(=O)N(c2c(Cl)cccc2Cl)c2ccccc21 | 45.7% | 7.79% (active) | -30.8% (active) | 32.6% | 25.1% | – | 27.8% | 17.7% | 8.1% (active) | 38.9%
Cn1cc(C(=O)C[n+]2ccccc2)c2ccccc21 | 110% | 105% | – | 105% | 97% | 90.4% | 105% | 93.2% | 114% | 97.9%
O=[N+]([O-])c1cc(Cl)c(Cl)cc1Cl | 104% and 108% | 124% and 111% | 93.8% and 121% | 101% and 131% | 93.4% and 102% | – | 91.4% and 115% | 96.5% and 98.4% | 115% and 124% | 123% and 105%
COCC1OC2OC3C(COC)OC(OC4C(COC)OC(OC5C(COC)OC(OC6C(COC)OC(OC7C(COC)OC(OC8C(COC)OC(OC1C(O)C2O)C(O)C8O)C(O)C7O)C(O)C6O)C(O)C5O)C(O)C4O)C(O)C3O (stereo not drawn) (tested in a mixture with another compound) | 103% | 109% | 86.1% | 110% | 105% | – | 107% | 102% | 112% | –
CCOC(=O)P(=O)(OCC)OCC | 101% | 102% | 115% | 97.9% | 109% | – | 96.9% | 91.6% | 106% | 107%
CC[C@@H](C)C(=O)O[C@H]1[C@H](O)[C@H]2[C@@H](CN3C[C@@H](C)CC[C@H]3[C@@]2(C)O)[C@@H]2C[C@]34O[C@]5(O)[C@@H](OC(=O)[C@@](C)(O)CC)CC[C@@]3(C)[C@@H]5[C@@H](OC(C)=O)[C@@H](OC(C)=O)[C@H]4[C@@]21O | 109% | 112% | 79.8% | 100% | 91.8% | – | – | 92.8% | 105% | 86.6%
